We go through 31 sequences from article PMC12820563, “FoxP3 forms a head-to-head dimer in vivo and stabilizes its multimerization on adjacent microsatellites”.

Whole data set: some 16,000 sequences, median “rpm ratio (pull-down/input)” near 0.5, cut for the highest 2% near 5.5. The entries come from a sample that favours the highest values as a whole.

The experiment has as its target T1, MBP-FoxP3dN (Mus musculus, UniProt Q99JB6 188-423).
T1 sequence: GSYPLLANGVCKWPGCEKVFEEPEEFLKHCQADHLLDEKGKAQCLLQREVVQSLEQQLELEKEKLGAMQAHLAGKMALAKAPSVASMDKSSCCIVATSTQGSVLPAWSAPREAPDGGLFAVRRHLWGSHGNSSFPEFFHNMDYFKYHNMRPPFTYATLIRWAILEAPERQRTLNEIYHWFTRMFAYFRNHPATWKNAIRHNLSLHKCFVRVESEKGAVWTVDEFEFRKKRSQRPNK
In words: PD-seq (MBP pull-down with sequencing); 20 mM Tris-HCl pH 7.5, 100 mM NaCl, 1.5 mM MgCl2, 0.4 uM protein, 0.1 uM dsDNA library, 30 min, room temperature, amylose pull-down; high values mean tight binding. To be noted: protein: recombinant; tags: His6-MBP; chain copies: 2; dsDNA, one strand shown. The procedure, abridged:
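Mouse FoxP3 or FoxP1 fragment lacking the N-terminus, His6-MBP-tagged and expressed in E. coli, was incubated at 0.4 µM with 0.1 µM Klenow-filled degenerate double-stranded DNA library for 30 min at room temperature in Tris pH 7.5 buffer with NaCl and MgCl2. Complexes captured on amylose resin were washed three times and their DNA sequenced on Illumina. Binding is reads-per-million enrichment of pull-down over input, replicates pooled.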
“GATGATTGTTCTCCCAGCTGATGAATTAACACCTTCGAGTAAACAAATTTTCCTAATCTTTCTGTTCAAGCGCCATCTAC”: the binding signal is 0.408 RPM ratio (pull-down/input).
For “GATGATTGTTCTCCCAGCTGATGAATTAAGCGCCTCGAGTAAACAAATTTTCCTAATCTTTCTGTTCAAGCGCCATCTAC” the value was 1.4 RPM ratio (pull-down/input); for “GATGATTGTTCTCCCAGCTGATGAATTAGCTCGCTCGAGTAAACAAATTTTCCTAATCTTTCTGTTCAAGCGCCATCTAC”, 0.272 RPM ratio (pull-down/input).
For “GATGATTGTTCTCCCAGCTGATGAATTTGCCTTTTCGAGTAAACAAATTTTCCTAATCTTTCTGTTCAAGCGCCATCTAC” the value was 2.1 RPM ratio (pull-down/input); for “GATGATTGTTCTCCCAGCTGATGAATTTCTGTATTCGAGTAAACAAATTTTCCTAATCTTTCTGTTCAAGCGCCATCTAC”, 1.38 RPM ratio (pull-down/input); for “GATGATTGTTCTCCCAGCTGATGAATTAATTGTCTCGAGTAAACAAATTTTCCTAATCTTTCTGTTCAAGCGCCATCTAC”, 3.16 RPM ratio (pull-down/input).
For “GATGATTGTTCTCCCAGCTGATGAATTGGGAACGTCGAGTAAACAAATTTTCCTAATCTTTCTGTTCAAGCGCCATCTAC” the value was 0.31 RPM ratio (pull-down/input).
Take “GATGATTGTTCTCCCAGCTGATGAATTTCGCCACTCGAGTAAACAAATTTTCCTAATCTTTCTGTTCAAGCGCCATCTAC”: the binding signal is 5.74 RPM ratio (pull-down/input).
“GATGATTGTTCTCCCAGCTGATGAATTATTGTTTTCGAGTAAACAAATTTTCCTAATCTTTCTGTTCAAGCGCCATCTAC”: the binding signal was 3.7 RPM ratio (pull-down/input).
For “GATGATTGTTCTCCCAGCTGATGAATTAATTCTGTCGAGTAAACAAATTTTCCTAATCTTTCTGTTCAAGCGCCATCTAC” the value was 0.249 RPM ratio (pull-down/input); for “GATGATTGTTCTCCCAGCTGATGAATTGGTTATGTCGAGTAAACAAATTTTCCTAATCTTTCTGTTCAAGCGCCATCTAC”, 2.38 RPM ratio (pull-down/input).
In the case of “GATGATTGTTCTCCCAGCTGATGAATTCGCCATTTCGAGTAAACAAATTTTCCTAATCTTTCTGTTCAAGCGCCATCTAC”, the binding signal is 1.75 RPM ratio (pull-down/input).
With “GATGATTGTTCTCCCAGCTGATGAATTTTGTATGTCGAGTAAACAAATTTTCCTAATCTTTCTGTTCAAGCGCCATCTAC”, the binding signal is 6.01 RPM ratio (pull-down/input).
The result for “GATGATTGTTCTCCCAGCTGATGAATTTTTGGCATCGAGTAAACAAATTTTCCTAATCTTTCTGTTCAAGCGCCATCTAC” reads 0.785 RPM ratio (pull-down/input); that for “GATGATTGTTCTCCCAGCTGATGAATTCTTTTTGTCGAGTAAACAAATTTTCCTAATCTTTCTGTTCAAGCGCCATCTAC”, 0.437 RPM ratio (pull-down/input); that for “GATGATTGTTCTCCCAGCTGATGAATTACTCTGCTCGAGTAAACAAATTTTCCTAATCTTTCTGTTCAAGCGCCATCTAC”, 0.3 RPM ratio (pull-down/input).
The result for “GATGATTGTTCTCCCAGCTGATGAATTATTACATTCGAGTAAACAAATTTTCCTAATCTTTCTGTTCAAGCGCCATCTAC” reads 0.591 RPM ratio (pull-down/input); that for “GATGATTGTTCTCCCAGCTGATGAATTGTAGCCATCGAGTAAACAAATTTTCCTAATCTTTCTGTTCAAGCGCCATCTAC”, 1.99 RPM ratio (pull-down/input).
Turning to “GATGATTGTTCTCCCAGCTGATGAATTTCATAGTTCGAGTAAACAAATTTTCCTAATCTTTCTGTTCAAGCGCCATCTAC”, the binding signal is 0.583 RPM ratio (pull-down/input).
In the case of “GATGATTGTTCTCCCAGCTGATGAATTTTTGCGTTCGAGTAAACAAATTTTCCTAATCTTTCTGTTCAAGCGCCATCTAC”, the binding signal was 2.04 RPM ratio (pull-down/input).
The result for “GATGATTGTTCTCCCAGCTGATGAATTTTATTAGTCGAGTAAACAAATTTTCCTAATCTTTCTGTTCAAGCGCCATCTAC” reads 4.27 RPM ratio (pull-down/input); that for “GATGATTGTTCTCCCAGCTGATGAATTTAGGGTATCGAGTAAACAAATTTTCCTAATCTTTCTGTTCAAGCGCCATCTAC”, 1.02 RPM ratio (pull-down/input).
For “GATGATTGTTCTCCCAGCTGATGAATTGCGCGCATCGAGTAAACAAATTTTCCTAATCTTTCTGTTCAAGCGCCATCTAC” the value was 2.39 RPM ratio (pull-down/input); for “GATGATTGTTCTCCCAGCTGATGAATTAACTTAGTCGAGTAAACAAATTTTCCTAATCTTTCTGTTCAAGCGCCATCTAC”, 0.295 RPM ratio (pull-down/input); for “GATGATTGTTCTCCCAGCTGATGAATTGCATCTTTCGAGTAAACAAATTTTCCTAATCTTTCTGTTCAAGCGCCATCTAC”, 5.4 RPM ratio (pull-down/input).
For “GATGATTGTTCTCCCAGCTGATGAATTTGCGCCTTCGAGTAAACAAATTTTCCTAATCTTTCTGTTCAAGCGCCATCTAC” the value was 3.88 RPM ratio (pull-down/input); for “GATGATTGTTCTCCCAGCTGATGAATTATACTTCTCGAGTAAACAAATTTTCCTAATCTTTCTGTTCAAGCGCCATCTAC”, 0.492 RPM ratio (pull-down/input); for “GATGATTGTTCTCCCAGCTGATGAATTTCCCGTGTCGAGTAAACAAATTTTCCTAATCTTTCTGTTCAAGCGCCATCTAC”, 0.287 RPM ratio (pull-down/input).
As for “GATGATTGTTCTCCCAGCTGATGAATTGCATTCGTCGAGTAAACAAATTTTCCTAATCTTTCTGTTCAAGCGCCATCTAC”, the binding signal is 3.88 RPM ratio (pull-down/input).
As for “GATGATTGTTCTCCCAGCTGATGAATTGCTGCACTCGAGTAAACAAATTTTCCTAATCTTTCTGTTCAAGCGCCATCTAC”, the binding signal is 1.03 RPM ratio (pull-down/input).
For “GATGATTGTTCTCCCAGCTGATGAATTTGTGTGTTCGAGTAAACAAATTTTCCTAATCTTTCTGTTCAAGCGCCATCTAC” the value was 5.99 RPM ratio (pull-down/input).
